Assay results: PubChem BioAssay AID1159580 (chemical genetic matrix, 2015)
Hit rate of the full screen: of about 5,500 compounds, about 2,000 (36%) were called active. Another 18% or so got no clear call; they are omitted. Cut-off read from the data, not from the text of the source: active = normalized growth mostly below about 0.91 (no sharp cut-off); inconclusive = no clear call, values can overlap the other calls; inactive = mostly above about 0.92. The list shows a part of the results.

Experiment: chemical genetic growth profiling, strain panel (AID 1159580);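 note: tested at 20 µM; growth read once vehicle control cultures reached saturation at 30 °C; 1 = growth at the plate median or of vehicle wells; lower values mean less growth of the strain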
Settings: growth OD

Measured: normalized growth

C[C@]12CCC3c4ccc(O)cc4CCC3C1CC[C@@H]2O (stereo not given in full)
inactive: S. cerevisiae deletion strains, locus YJR066W, strain TOR1, active compounds read low 0.902 | S. cerevisiae deletion strains, locus YJR075W, strain HOC1, active compounds read low 1.02 | S. cerevisiae deletion strains, locus YKL009W, strain mrt4, active compounds read low 0.892 | S. cerevisiae deletion strains, locus YKL068W, active compounds read low 1.02 | S. cerevisiae deletion strains, locus YKL085W, strain MDH1 (second series), active compounds read low 1.04 | S. cerevisiae deletion strains, locus YKL085W, strain MDH1, active compounds read low 1.04 | S. cerevisiae deletion strains, locus YKL160W, strain elf1, active compounds read low 0.988 | S. cerevisiae deletion strains, locus YKL190W, strain CNB1, active compounds read low 1.03 | S. cerevisiae deletion strains, locus YKR001C, strain vps1, active compounds read low 0.915 | S. cerevisiae deletion strains, locus YKR026C, strain gcn3, active compounds read low 1.03 | S. cerevisiae deletion strains, locus YKR091W, strain srl3, active compounds read low 1.02 | S. cerevisiae deletion strains, locus YLL001W, strain dnm1, active compounds read low 1.02 | S. cerevisiae deletion strains, locus YLL026W, active compounds read low 0.982 | S. cerevisiae deletion strains, locus YLL041C, strain sdh2, active compounds read low 1.02 | S. cerevisiae deletion strains, locus YLR027C, strain aat2, active compounds read low 0.973 | S. cerevisiae deletion strains, locus YLR039C, strain RIC1, active compounds read low 0.866 | S. cerevisiae deletion strains, locus YLR058C, strain SHM2, active compounds read low 1 | S. cerevisiae deletion strains, locus YLR102C, strain apc9, active compounds read low 1.01 | S. cerevisiae deletion strains, locus YLR113W, strain HOG1, active compounds read low 0.983 | S. cerevisiae deletion strains, locus YLR221C, strain rsa3, active compounds read low 0.977 | S. cerevisiae deletion strains, locus YLR258W, strain gsy2, active compounds read low 0.96 | S. cerevisiae deletion strains, locus YLR262C, strain YPT6, active compounds read low 0.819 | S. cerevisiae deletion strains, locus YLR268W, strain sec22, active compounds read low 0.936 | S. cerevisiae deletion strains, locus YLR320W, strain mms22, active compounds read low 0.892 | S. cerevisiae deletion strains, locus YLR330W, strain CHS5, active compounds read low 1 | S. cerevisiae deletion strains, locus YLR342W, strain FKS1 (second series), active compounds read low 0.868 | S. cerevisiae deletion strains, locus YLR342W, strain FKS1, active compounds read low 1 | S. cerevisiae deletion strains, locus YLR357W, strain rsc2, active compounds read low 1.03 | S. cerevisiae deletion strains, locus YLR370C, strain arc18, active compounds read low 1 | S. cerevisiae deletion strains, locus YLR371W, strain rom2, active compounds read low 1.02 | S. cerevisiae deletion strains, locus YLR384C, strain iki3, active compounds read low 1.02 | S. cerevisiae deletion strains, locus YLR418C, strain cdc73, active compounds read low 0.896 | S. cerevisiae deletion strains, locus YML016C, strain PPZ1, active compounds read low 1.01 | S. cerevisiae deletion strains, locus YML032C, strain rad52, active compounds read low 0.977 | S. cerevisiae deletion strains, locus YML120C, strain ndi1, active compounds read low 0.996 | S. cerevisiae deletion strains, locus YML124C, strain tub3, active compounds read low 1.01 | S. cerevisiae deletion strains, locus YMR058W, strain fet3, active compounds read low 0.917 | S. cerevisiae deletion strains, locus YMR078C, strain ctf18, active compounds read low 0.985 | S. cerevisiae deletion strains, locus YMR125W, strain sto1, active compounds read low 1.1 | S. cerevisiae deletion strains, locus YMR129W, active compounds read low 1.02 | S. cerevisiae deletion strains, locus YMR205C, strain PFK2, active compounds read low 1.01 | S. cerevisiae deletion strains, locus YMR223W, strain ubp8, active compounds read low 0.974 | S. cerevisiae deletion strains, locus YMR231W, strain pep5, active compounds read low 1.01 | S. cerevisiae deletion strains, locus YMR263W, strain SAP30, active compounds read low 0.98 | S. cerevisiae deletion strains, locus YMR307W, strain GAS1, active compounds read low 0.929 | S. cerevisiae deletion strains, locus YNL067W, strain RPL9B, active compounds read low 0.978 | S. cerevisiae deletion strains, locus YNL071W, strain lat1, active compounds read low 0.958 | S. cerevisiae deletion strains, locus YNL153C, strain GIM3, active compounds read low 0.955 | S. cerevisiae deletion strains, locus YNL183C, strain NPR1, active compounds read low 0.912 | S. cerevisiae deletion strains, locus YNL209W, strain ssb2, active compounds read low 1.01 | S. cerevisiae deletion strains, locus YNL233W, strain BNI4, active compounds read low 0.997 | S. cerevisiae deletion strains, locus YNL248C, strain rpa49, active compounds read low 0.993 | S. cerevisiae deletion strains, locus YNL250W, strain rad50, active compounds read low 0.955 | S. cerevisiae deletion strains, locus YNL271C, strain bni1, active compounds read low 0.977 | S. cerevisiae deletion strains, locus YNL307C, strain MCK1, active compounds read low 0.987 | S. cerevisiae deletion strains, locus YNL322C, strain KRE1 (second series), active compounds read low 1.03 | S. cerevisiae deletion strains, locus YNR049C, strain mso1, active compounds read low 1.02 | S. cerevisiae deletion strains, locus YNR052C, strain pop2, active compounds read low 0.928 | S. cerevisiae deletion strains, locus YOL006C, strain TOP1, active compounds read low 0.744 | S. cerevisiae deletion strains, locus YOL012C, strain htz1 1.8 | S. cerevisiae deletion strains, locus YOL147C, strain pex11, active compounds read low 1 | S. cerevisiae deletion strains, locus YOR001W, strain rrp6, active compounds read low 0.948 | S. cerevisiae deletion strains, locus YOR061W, strain CKA2, active compounds read low 0.984 | S. cerevisiae deletion strains, locus YOR069W, strain VPS5, active compounds read low 1 | S. cerevisiae deletion strains, locus YOR070C, strain gyp1, active compounds read low 0.974 | S. cerevisiae deletion strains, locus YOR080W, strain dia2, active compounds read low 0.996 | S. cerevisiae deletion strains, locus YOR083W, strain WHI5, active compounds read low 0.96 | S. cerevisiae deletion strains, locus YOR106W, strain vam3, active compounds read low 0.934 | S. cerevisiae deletion strains, locus YOR136W, strain idh2, active compounds read low 0.978 | S. cerevisiae deletion strains, locus YOR144C, strain elg1, active compounds read low 0.974 | S. cerevisiae deletion strains, locus YOR231W, strain MKK1, active compounds read low 0.928 | S. cerevisiae deletion strains, locus YOR265W, strain rbl2, active compounds read low 0.986 | S. cerevisiae deletion strains, locus YOR270C, strain vph1, active compounds read low 0.797 | S. cerevisiae deletion strains, locus YOR290C, strain snf2, active compounds read low 0.906 | S. cerevisiae deletion strains, locus YOR316C, strain cot1, active compounds read low 1 | S. cerevisiae deletion strains, locus YPL051W, strain arl3, active compounds read low 0.953 | S. cerevisiae deletion strains, locus YPL055C, strain LGE1, active compounds read low 0.907 | S. cerevisiae deletion strains, locus YPL078C, strain atp4, active compounds read low 0.963 | S. cerevisiae deletion strains, locus YPL106C, strain sse1, active compounds read low 1.08 | S. cerevisiae deletion strains, locus YPL240C, strain hsp82, active compounds read low 0.999 | S. cerevisiae deletion strains, locus YPL256C, strain CLN2, active compounds read low 0.99 | S. cerevisiae deletion strains, locus YPR119W, strain clb2, active compounds read low 1.03 | S. cerevisiae deletion strains, locus YPR141C, strain kar3, active compounds read low 1.03 | S. cerevisiae deletion strains, locus YPR163C, strain tif3, active compounds read low 0.963 | S. cerevisiae deletion strains, locus YPR167C, strain met16, active compounds read low 0.985 | S. cerevisiae deletion strains, strain wtn01, active compounds read low 0.92 | S. cerevisiae strains, strain wild type, active compounds read low 1
active: S. cerevisiae deletion strains, locus YLR262C, strain YPT6 (second series), active compounds read low 0.738 | S. cerevisiae deletion strains, locus YNL298W, strain CLA4, active compounds read low 0.897 | S. cerevisiae deletion strains, locus YOR184W, strain ser1, active compounds read low 0.857
